Drawing on PubChem BioAssay (Tox21), this text covers Potency for 40 compounds.

Inconclusive results are not listed. Entries that show only a call come without a potency. Active and inactive are the calls of the source. Calls come from the whole dose curve; as a rule, active = well fitted cell-killing curve with a large enough effect in the repeat runs; inconclusive = weak or mixed curves, or effect the other way; inactive = flat fitted curve, though single readings scatter.

This experiment in a line: qHTS assay to identify small molecule agonists of the androgen receptor (AR) signaling pathway in the presence of an antagonist - cell viability counter screen (AID 1259379). Note: nearly all actives have a fitted effect of over 25% in size. The conditions noted are these: MDA-kb2 viability, CellTiter-Fluor, 16 h; series mostly up to 92.4 µM. From the text:
National Center for Advancing Translational Sciences [NCATS]
NIH Chemical Genomics Center [NCGC]
U.S. Environmental Protection Agency [EPA]
National Institutes of Environmental Health Sciences [NIEHS]
National Toxicology Program [NTP]
U.S. Food and Drug Administration [FDA]
Androgen receptor (AR) is an important member of nuclear receptor family. Its signaling plays a critical role in AR-dependent prostate cancer and other androgen related diseases. Considerable attention has been given in the past decades to develop methods to study and screen for the environmental chemicals that have the potential to interfere with metabolic homeostasis, reproduction, developmental and behavioral functions. Therefore AR binding assay for screening against androgen agonists and antagonists can be used to identify potential endocrine disruptors.
MDA-kb2 cells (from ATCC, deposited by Wilson et al.) are human breast carcinoma cells that were stably transfected with a luciferase reporter gene under control of the MMTV promoter that contains response elements for both androgen receptor (AR) and glucocorticoid receptor (GR). This particular screening for measuring luciferase reporter gene activity using MDA-kb2 cells against Tox21 10K library compounds is a confirmation study on agonist mode screening in the presence of AR-antagonist compound (Nilutamide) at 3.0uM final concentration. The cytotoxicity of the compounds was tested in parallel by measuring the cell viability using CellTiter-Fluor assay system (Promega, Madison, WI) in the same wells.
Tox21 Assay Protocol Summary:
MDA-kb2 cells (cells cultured without CO2) were dispensed at 3,000 cells/well in 4uL of culture medium into white wall/solid-bottom 1536-well plates (Corning Life Sciences, Corning, NY) using a Multidrop Combi (Thermo Fisher Scientific Inc., Waltham, MA) dispenser. The assay plates were incubated at 37C and 0% CO2 for 5hr. One uL of 3.0uM (final concentration) Nilutamide or assay buffer was added using two separate tips of Flying Reagent Dispenser (FRD, Aurora Discovery, San Diego, CA). Then 23nL of compounds dissolved in DMSO at 15 concentrations and positive controls were transferred to the assay plates using a Pintool station (Wako, San Diego, CA). The assay plates were incubated at 37C and 0% CO2 for 16 hr. After 15hr incubation at 37C, 1uL/well CellTiter-Fluor reagent (Promega Corporation) was added to each well of the assay plates using FRD. After 1hr incubation at 37C and 0% CO2, the fluorescence signal was measured using a ViewLux plate reader (PerkinElmer, Shelton, CT).
In general terms: In qHTS, concentration-response curves come from the screen itself.
Consider `O=P(O)(O)CN(CP(=O)(O)O)CP(=O)(O)O`, for which the Potency result is “inactive”.
As to `C[N+]1(C)CCCCC1`, the Potency result was “inactive”.
Under `CN(C)CCN(C)C` stands “inactive”.
Consider `COc1cc(CCN)cc(OC)c1OC`, for which the Potency entry is “inactive”.
For the compound `[P]#[In]`, the Potency result is “inactive”.
For `CC1NCCOC1c1ccccc1` (stereo not given), the Potency result was “inactive”.
Under `CCN(CCO)CCO` stands “inactive”; under `CCOC(=O)NC(C)(C)Cc1ccc(Cl)cc1`, “inactive”.
`CCOC(=O)CC(SP(=S)(OC)OC)C(=O)OCC` (stereo not given): the Potency result was “inactive”.
As for `C=CCN1CC[C@]23CCCC[C@H]2[C@H]1Cc1ccc(O)cc13`, the Potency result is “inactive”.
Under `CNC(=O)Oc1cc(C)c(N(C)C)c(C)c1` stands “inactive”.
Under `CCCCCCCCBr` stands “inactive”; under `CNC(=O)NC(O)C(Cl)(Cl)Cl` (stereo not given), “inactive”; under `C=C(Cl)CCl`, “inactive”.
Under `O=c1[nH]c2ccccc2o1` stands “inactive”; under `CCOC(=O)N(C)N=O`, “inactive”.
Regarding `CC(C)(C)c1cc(O)ccc1O`, the Potency entry is “inactive”.
Under `CNC(=O)O/N=C(/CSC)C(C)(C)C` stands “inactive”; under `CNC(=O)Oc1ccccc1C(C)C`, “inactive”.
Regarding `O=C1CCCCC1Cl` (stereo not given), the Potency entry is “inactive”.
`CCCCCCCCSC(=O)Oc1cc(Cl)nnc1-c1ccccc1`: the Potency entry is “inactive”.
The value for `NCCOS(=O)(=O)O` was “inactive”; that for `C=C(C)[C@H]1CN[C@H](C(=O)O)[C@H]1CC(=O)O` was “inactive”; that for `CC(C)(C)NC[C@H](O)c1ccc(O)cc1Cl` was “inactive”.
With `CCC1(c2cccc(O)c2)CCCCN(C)C1` (stereo not given), the Potency result was “inactive”.
For the compound `ClC1=C(Cl)C2(Cl)C(CBr)CC1(Cl)C2(Cl)Cl` (stereo not given), the Potency entry is “inactive”.
Under `CC[C@H](O)C(C[C@H](C)N(C)C)(c1ccccc1)c1ccccc1` stands “inactive”; under `CCC(C(N)=O)N1CCCC1=O` (stereo not given), “inactive”; under `Nc1c(Cl)c(F)nc(OCC(=O)O)c1Cl`, “inactive”.
The value for `CS(=O)(=O)Cl` was “inactive”.
Take `O=P(O)(O)c1ccccc1`: the Potency entry was “inactive”.
`CCN(CC)CCOC(=O)C(O)(c1ccccc1)c1ccccc1`: the Potency result is “inactive”.
Under `Oc1ccc2c3c1O[C@H]1[C@@H](O)C=C[C@H]4[C@@H](C2)NCC[C@@]341` stands “inactive”; under `CN(CCO)CCO`, “inactive”.
As for `C[C@]12C=CC(=O)C=C1CC[C@@H]1[C@@H]2CC[C@@]2(C)[C@H]1CC[C@]2(C)O`, the Potency result is “inactive”.
Under `CCCCCCCC(=O)Cl` stands “inactive”; under `CC(Cc1ccccc1)NCCn1cnc2c1c(=O)n(C)c(=O)n2C` (stereo not given), “inactive”; under `CCOC(=O)COc1ccc(Cl)cc1Cl`, “inactive”.
The value for `CCNc1nc(Cl)nc(NC(C)(C)C)n1` was “inactive”; that for `C=C1C[C@@H]2[C@H](CC[C@]3(C)C(=O)CC[C@@H]23)[C@@]2(C)C=CC(=O)C=C12` was “inactive”.
